Test results: PubChem BioAssay AID1159580 (chemical genetic matrix, 2015)
About 2,000 (36%) of roughly 5,500 compounds were called active. Not shown: some 18% with an inconclusive outcome. Rule as the data show it: active = normalized growth mostly below about 0.91 (no sharp cut-off); inconclusive = no clear call, values can overlap the other calls; inactive = mostly above about 0.92. The list shows a part of the results.

Experiment: chemical genetic growth profiling, strain panel (AID 1159580);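 also: tested at 20 µM; growth read once vehicle control cultures reached saturation at 30 °C; 1 = growth at the plate median or of vehicle wells; lower values mean less growth of the strain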
Details: growth OD

Measured: normalized growth

Cc1ccccc1OCC(O)CO (stereo not given)
inactive: S. cerevisiae deletion strains, locus YJR066W, strain TOR1, active compounds read low 0.913 | S. cerevisiae deletion strains, locus YJR075W, strain HOC1, active compounds read low 1.04 | S. cerevisiae deletion strains, locus YKL009W, strain mrt4, active compounds read low 0.987 | S. cerevisiae deletion strains, locus YKL068W, active compounds read low 0.996 | S. cerevisiae deletion strains, locus YKL085W, strain MDH1 (second series), active compounds read low 1.04 | S. cerevisiae deletion strains, locus YKL085W, strain MDH1, active compounds read low 1.04 | S. cerevisiae deletion strains, locus YKL160W, strain elf1, active compounds read low 0.986 | S. cerevisiae deletion strains, locus YKL190W, strain CNB1, active compounds read low 1.01 | S. cerevisiae deletion strains, locus YKR001C, strain vps1, active compounds read low 0.991 | S. cerevisiae deletion strains, locus YKR026C, strain gcn3, active compounds read low 0.928 | S. cerevisiae deletion strains, locus YKR091W, strain srl3, active compounds read low 0.984 | S. cerevisiae deletion strains, locus YLL001W, strain dnm1, active compounds read low 0.985 | S. cerevisiae deletion strains, locus YLL026W, active compounds read low 0.983 | S. cerevisiae deletion strains, locus YLL041C, strain sdh2, active compounds read low 0.985 | S. cerevisiae deletion strains, locus YLR027C, strain aat2, active compounds read low 0.957 | S. cerevisiae deletion strains, locus YLR039C, strain RIC1, active compounds read low 1.02 | S. cerevisiae deletion strains, locus YLR058C, strain SHM2, active compounds read low 1.02 | S. cerevisiae deletion strains, locus YLR102C, strain apc9, active compounds read low 0.991 | S. cerevisiae deletion strains, locus YLR113W, strain HOG1, active compounds read low 0.971 | S. cerevisiae deletion strains, locus YLR221C, strain rsa3, active compounds read low 0.982 | S. cerevisiae deletion strains, locus YLR258W, strain gsy2, active compounds read low 0.98 | S. cerevisiae deletion strains, locus YLR262C, strain YPT6 (second series), active compounds read low 0.973 | S. cerevisiae deletion strains, locus YLR262C, strain YPT6, active compounds read low 1.02 | S. cerevisiae deletion strains, locus YLR268W, strain sec22, active compounds read low 0.996 | S. cerevisiae deletion strains, locus YLR320W, strain mms22, active compounds read low 0.964 | S. cerevisiae deletion strains, locus YLR330W, strain CHS5, active compounds read low 1.01 | S. cerevisiae deletion strains, locus YLR342W, strain FKS1 (second series), active compounds read low 1.04 | S. cerevisiae deletion strains, locus YLR342W, strain FKS1, active compounds read low 0.966 | S. cerevisiae deletion strains, locus YLR357W, strain rsc2, active compounds read low 0.982 | S. cerevisiae deletion strains, locus YLR370C, strain arc18, active compounds read low 0.979 | S. cerevisiae deletion strains, locus YLR371W, strain rom2, active compounds read low 0.992 | S. cerevisiae deletion strains, locus YLR384C, strain iki3, active compounds read low 0.992 | S. cerevisiae deletion strains, locus YLR418C, strain cdc73, active compounds read low 1.01 | S. cerevisiae deletion strains, locus YML016C, strain PPZ1, active compounds read low 1.02 | S. cerevisiae deletion strains, locus YML032C, strain rad52, active compounds read low 0.992 | S. cerevisiae deletion strains, locus YML120C, strain ndi1, active compounds read low 0.965 | S. cerevisiae deletion strains, locus YML124C, strain tub3, active compounds read low 0.993 | S. cerevisiae deletion strains, locus YMR058W, strain fet3, active compounds read low 0.98 | S. cerevisiae deletion strains, locus YMR078C, strain ctf18, active compounds read low 0.995 | S. cerevisiae deletion strains, locus YMR125W, strain sto1, active compounds read low 0.953 | S. cerevisiae deletion strains, locus YMR129W, active compounds read low 0.99 | S. cerevisiae deletion strains, locus YMR205C, strain PFK2, active compounds read low 0.975 | S. cerevisiae deletion strains, locus YMR223W, strain ubp8, active compounds read low 0.991 | S. cerevisiae deletion strains, locus YMR231W, strain pep5, active compounds read low 0.988 | S. cerevisiae deletion strains, locus YMR263W, strain SAP30, active compounds read low 1.03 | S. cerevisiae deletion strains, locus YMR307W, strain GAS1, active compounds read low 1.09 | S. cerevisiae deletion strains, locus YNL067W, strain RPL9B, active compounds read low 1.03 | S. cerevisiae deletion strains, locus YNL071W, strain lat1, active compounds read low 0.977 | S. cerevisiae deletion strains, locus YNL183C, strain NPR1, active compounds read low 0.919 | S. cerevisiae deletion strains, locus YNL209W, strain ssb2, active compounds read low 0.984 | S. cerevisiae deletion strains, locus YNL233W, strain BNI4, active compounds read low 1.04 | S. cerevisiae deletion strains, locus YNL248C, strain rpa49, active compounds read low 0.977 | S. cerevisiae deletion strains, locus YNL250W, strain rad50, active compounds read low 0.995 | S. cerevisiae deletion strains, locus YNL271C, strain bni1, active compounds read low 0.989 | S. cerevisiae deletion strains, locus YNL298W, strain CLA4, active compounds read low 0.993 | S. cerevisiae deletion strains, locus YNL307C, strain MCK1, active compounds read low 0.994 | S. cerevisiae deletion strains, locus YNL322C, strain KRE1 (second series), active compounds read low 0.979 | S. cerevisiae deletion strains, locus YNL322C, strain KRE1, active compounds read low 1.01 | S. cerevisiae deletion strains, locus YNR049C, strain mso1, active compounds read low 0.955 | S. cerevisiae deletion strains, locus YNR052C, strain pop2, active compounds read low 0.991 | S. cerevisiae deletion strains, locus YOL006C, strain TOP1, active compounds read low 1.11 | S. cerevisiae deletion strains, locus YOL012C, strain htz1 0.987 | S. cerevisiae deletion strains, locus YOL147C, strain pex11, active compounds read low 0.992 | S. cerevisiae deletion strains, locus YOR001W, strain rrp6, active compounds read low 0.963 | S. cerevisiae deletion strains, locus YOR061W, strain CKA2, active compounds read low 1.02 | S. cerevisiae deletion strains, locus YOR069W, strain VPS5, active compounds read low 1.01 | S. cerevisiae deletion strains, locus YOR070C, strain gyp1, active compounds read low 0.969 | S. cerevisiae deletion strains, locus YOR080W, strain dia2, active compounds read low 0.968 | S. cerevisiae deletion strains, locus YOR083W, strain WHI5, active compounds read low 0.967 | S. cerevisiae deletion strains, locus YOR106W, strain vam3, active compounds read low 0.96 | S. cerevisiae deletion strains, locus YOR136W, strain idh2, active compounds read low 0.998 | S. cerevisiae deletion strains, locus YOR144C, strain elg1, active compounds read low 0.99 | S. cerevisiae deletion strains, locus YOR184W, strain ser1, active compounds read low 1.01 | S. cerevisiae deletion strains, locus YOR231W, strain MKK1, active compounds read low 0.974 | S. cerevisiae deletion strains, locus YOR265W, strain rbl2, active compounds read low 0.968 | S. cerevisiae deletion strains, locus YOR270C, strain vph1, active compounds read low 0.911 | S. cerevisiae deletion strains, locus YOR290C, strain snf2, active compounds read low 0.969 | S. cerevisiae deletion strains, locus YOR316C, strain cot1, active compounds read low 0.992 | S. cerevisiae deletion strains, locus YPL051W, strain arl3, active compounds read low 0.981 | S. cerevisiae deletion strains, locus YPL055C, strain LGE1, active compounds read low 1.07 | S. cerevisiae deletion strains, locus YPL078C, strain atp4, active compounds read low 0.971 | S. cerevisiae deletion strains, locus YPL106C, strain sse1, active compounds read low 0.958 | S. cerevisiae deletion strains, locus YPL240C, strain hsp82, active compounds read low 0.992 | S. cerevisiae deletion strains, locus YPL256C, strain CLN2, active compounds read low 0.974 | S. cerevisiae deletion strains, locus YPR119W, strain clb2, active compounds read low 0.997 | S. cerevisiae deletion strains, locus YPR141C, strain kar3, active compounds read low 0.989 | S. cerevisiae deletion strains, locus YPR163C, strain tif3, active compounds read low 0.991 | S. cerevisiae deletion strains, locus YPR167C, strain met16, active compounds read low 0.998 | S. cerevisiae deletion strains, strain wtn01, active compounds read low 1 | S. cerevisiae strains, strain wild type, active compounds read low 1.02
